Screening data as filed in PubChem.
A selection: hits, their analogues and other compounds. The true share with any hit is near 1%.
EBV gp42 block = blocks Epstein-Barr virus glycoprotein 42 binding; Q1HVG2; Fluorescence polarization binding assay, mP read-out; inhibition, % (tested at 21.74 µM); 0.42% of 220,000 active; in the data active = inhibition above about 50%
EBNA-1 inh = blocks EBNA-1 binding to DNA | EBNA-1 DNA binding, fluorescence polarization | AID 1950 | inhibition, % at 14.8 µM | 0.34% of 300,000 active; in the data active = inhibition above about 28%
MEX-5 binding = C. elegans MEX-5 TCR-2 RNA binding activity | Q9XUB2 | MEX-5/FITC-TCR2 RNA binding, fluorescence polarization; active compounds read low | activity score (negative = inhibition of binding), % at 10 µM | 0.38% of 300,000 active;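 active = inhibition past about -25% in most replicates, and total fluorescence under double the plate's negative control median, limit read from the data; inconclusive = replicates evenly split on the limit, or fluorescence at least double controls; inactive = too little inhibition in most replicates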
Target sequence (Q9XUB2 whole entry, looked up): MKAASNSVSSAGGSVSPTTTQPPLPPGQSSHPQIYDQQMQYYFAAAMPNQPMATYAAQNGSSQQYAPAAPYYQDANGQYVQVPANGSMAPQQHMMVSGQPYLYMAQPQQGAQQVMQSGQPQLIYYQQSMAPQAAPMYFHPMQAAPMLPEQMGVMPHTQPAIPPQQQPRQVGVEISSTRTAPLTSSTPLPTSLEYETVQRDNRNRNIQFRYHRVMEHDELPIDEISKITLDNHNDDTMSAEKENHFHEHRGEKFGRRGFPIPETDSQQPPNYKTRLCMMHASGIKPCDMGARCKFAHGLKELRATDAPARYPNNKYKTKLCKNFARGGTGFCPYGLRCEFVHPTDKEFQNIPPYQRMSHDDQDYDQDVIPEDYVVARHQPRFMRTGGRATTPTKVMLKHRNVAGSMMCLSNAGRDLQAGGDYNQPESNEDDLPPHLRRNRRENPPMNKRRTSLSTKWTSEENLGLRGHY
ZTA counter = ZTA (EBV) inhibition in EBNA-1 counter-screen; P03206; ZTA-DNA binding, fluorescence polarization; inhibition, % at 11 µM; 0.15% of 320,000 active; AID 2234; in the data active = inhibition above about 33%
A number is an active result; . = inactive; ? = inconclusive; / = no result shown; + = active, no number.

SMILES	EBV gp42 block	EBNA-1 inh	MEX-5 binding	ZTA counter
COc1ccc(/C=C2\CCCc3c2nc2ccccc2c3C(=O)O)cc1OC	105.3	.	-73.2	.
O=c1oc2c3c4c(cc2s1)CCCN4CCC3	.	.	-32	.
COc1ccc(-c2[nH]c(-c3ccc(C)cc3)nc2SCC(=O)Nc2nccs2)cc1	.	.	.	.
Cc1ccc(C)c(-c2nnc(NC(=O)Cc3ccc(F)cc3)o2)c1	/	.	.	.
COC(=O)c1cc(NC(=O)c2cccc(Cl)c2)c(=O)oc1/C=C/Nc1cc(C)cc(C)c1	156	.	-28	.
Cc1c(C(=O)OCC(=O)Nc2ccc(S(N)(=O)=O)cc2)oc2c1ccc1ccccc12	.	72.1	.	33.4
CCN(CC)c1ccc(N=Cc2ccccc2[N+](=O)[O-])cc1	.	176.9	.	+
OCCNc1nc(Nc2ccc(Br)cc2)nc2ccccc12	56	.	.	.
CC1CCCCN1c1cc(C#N)c(C#N)cc1[N+](=O)[O-] (stereo not given)	.	.	.	.
CC1(C)NC(=O)N(CC(=O)OCC(=O)c2ccc(F)cc2)C1=O	/	101.7	.	.
CCC(OCC(O)CN1CCCCC1)c1ccccc1 (stereo not given)	/	.	.	.
CCOc1ccc(C(C)NC(=O)c2cc(=O)[nH]c3ccccc23)cc1OCC (stereo not given)	/	.	.	.
CCc1nn(C(CC)C(=O)NCc2cccc(OC)c2)c(=O)c2cc3occc3n12 (stereo not given)	/	.	.	.
CCc1cc(C(=O)N2CCN(C(=O)c3ccco3)CC2)sc1C	/	.	.	.
CC(C)CN(C(=O)Cn1ccccc1=O)C1CCS(=O)(=O)C1 (stereo not given)	/	/	/	.
CC1=CC(=C(C#N)c2nc3ccccc3s2)C=C(C)N1Cc1ccco1	157	.	.	.
O=C(O)c1cccc(NC(=O)c2cccc(S(=O)(=O)Nc3cccc([N+](=O)[O-])c3)c2)c1	/	.	.	.
O=c1cc2oc3cc(O)c(O)cc3c(-c3ccccc3O)c-2cc1O	150	/	/	/
CC1(OC(=O)c2cccs2)C(=O)C=C2C=C(c3ccsc3)OC=C2C1=O (stereo not given)	/	.	-27	.
NC(=O)c1c(NC(=O)c2ccccc2)sc2c1CCN(Cc1ccccc1)C2	/	.	-27	.
COc1ccccc1C(=O)Nc1ccnn1C1CCN(C(C)CSC)CC1 (stereo not given)	/	.	-25.6	.
Cc1cc(C)cc(NC(=O)/C(C#N)=C/c2cn(CC(=O)NCc3ccco3)c3ccccc23)c1	.	40	.	.
COC(=O)c1cc(NC(=O)c2cccc(C(F)(F)F)c2)c(=O)oc1C	.	.	.	.
O=C(CCS(=O)(=O)c1ccccc1)N(CCCN1CCOCC1)c1nc2ccc(F)cc2s1	/	.	.	.
CC1(C)CC(=O)C=C(Nc2ccc(Cl)c(Br)c2)C1	/	.	.	.
SMILES	EBV gp42 block	EBNA-1 inh	MEX-5 binding	ZTA counter
C#CCOCCOCCOCCNc1nc(N2CCN(C(=O)CCCCCCCCCCNC(=O)Cn3cc(CCCCCN)nn3)CC2)nc(N2CCN(C(=O)CCCCCCCCCCNC(=O)[C@@H]([C@H](C)O)n3cc(C)nn3)CC2)n1	/	.	/	.
Nc1c(NCc2ccccc2)c(=O)[nH]c(=O)n1Cc1ccccc1	.	.	.	.
C=CCn1c(O)c(N=NC(=O)CNC(=O)/C=C/c2ccco2)c2ccccc21	62	.	.	.
Cc1cc2nc3ccc(N(C)C)cc3nc2cc1N	/	.	-28	.
Cc1ccc(N(C(=O)CNC(=O)c2ccco2)C(C(=O)NCC2CCCO2)c2ccccc2)c(C)c1 (stereo not given)	/	.	.	.
CC1=Nc2ccccc2/C1=C\c1nc(-c2ccc(F)cc2)oc1O	138	.	-36	.
CC(=O)c1ccc(Nc2c3c(nc4ccccc24)CCCC3)cc1	86	.	.	.
Cc1ccc(NC(=S)N=Nc2c(O)[nH]c3ccccc23)cc1	.	.	.	.
O=C1CCCN1CCCNS(=O)(=O)c1ccc(F)c(F)c1	/	.	.	.
CCN(CC)C(=O)c1sc2nc(-c3cccs3)cc(-c3cccs3)c2c1N	.	.	-33	.
CC(OC(=O)CNC(=O)c1ccc2ccccc2c1)C(=O)NC1CCCCC1C (stereo not given)	/	.	.	.
O=C(NN1C(=O)c2ccccc2NC1c1ccco1)c1ccc([N+](=O)[O-])cc1 (stereo not given)	.	.	.	.
COc1cc(OC)cc(-c2c(-c3cccs3)c3cc(-c4cnc(OC)nc4)ccc3n2C)c1	/	/	/	.
O=c1c2ccccc2oc2ccc(NCCCn3ccnc3)cc12	/	.	-27	.
CN1CC=C2C(C#N)=C(N)C(C#N)(C#N)[C@H](c3ccoc3)[C@H]2C1	62	.	-66	.
COc1ccc(/C=C(\C#N)c2nc3ccc(C)cc3[nH]2)cc1Oc1ccc(C(F)(F)F)cc1[N+](=O)[O-]	.	.	-58	.
COc1ccc(CCC(=O)NNC(=O)c2cc(Cl)ccc2OC)cc1	/	.	.	.
O=C1CC(N(CCc2ccccc2)C(=S)Nc2ccccc2)C(=O)N1c1ccc(Br)cc1 (stereo not given)	.	.	.	.
Cc1ccsc1/C=N/N=C/c1sccc1C	/	.	.	.
C=CCN=c1scc(-c2ccco2)n1/N=C/c1ccc(O)c(O)c1O	.	.	-28	.
COC(=O)c1cccc(Nc2cc(C)nc(-c3ccccc3O)n2)c1	.	.	.	.
CCCCCCc1cc2cc(C(N)=O)c(=N)oc2cc1O	103	.	.	.
O=C(NCc1ccco1)c1nc2ccccc2s1	.	.	.	.
Cc1ccc(CN2CCN(c3ccccc3)CC2)o1	/	.	.	.
Cc1ccc(NC(=O)/C(C#N)=C/c2cn(CC(=O)NCc3ccco3)c3ccccc23)cc1C	.	.	.	.
SMILES	EBV gp42 block	EBNA-1 inh	MEX-5 binding	ZTA counter
C#CCOCCOCCOCCNc1nc(N2CCN(C(=O)CCCCCCCCCCNC(=O)[C@@H](CCSC)n3cc(CCO)nn3)CC2)nc(N2CCN(C(=O)CCCCCCCCCCNC(=O)[C@H](CO)n3cc(CCCCCN)nn3)CC2)n1	/	.	/	.
Oc1ccc(CCNc2c3ccccc3nc3ccccc23)cc1O	/	.	-39	.
CC1(OC(=O)c2ccco2)C(=O)C=C2C=C(C3CC3)OC=C2C1=O (stereo not given)	/	.	-34	.
Cc1oc2cc(O)ccc2c(=O)c1-c1nncn1-c1ccccc1	108.5	.	?	.
Cc1ccc(S(=O)(=O)N2CCC(C(=O)Nc3ccc4c(c3)OCO4)CC2)cc1	.	.	.	.
Cc1ccc(NC2=Nc3ccccc3N3C2=Nc2c(c(C)nn2-c2ccccc2)C3c2ccc(O)c(O)c2)cc1 (stereo not given)	78	/	/	/
Cn1cc(/C=N/n2cnc3scc(-c4ccc(Cl)cc4)c3c2=O)c2ccccc21	.	.	-27.5	.
CCOC(=O)C1=C2NC(=O)c3ccccc3N2C(=O)C1	.	.	-31	.
CCOc1ccc(NC(=O)c2cc3cc4ccc(C)cc4nc3o2)cc1	.	.	.	.
Cc1nn(-c2ccccc2)c(N2CCCC2)c1/C=C1\N=C(c2ccccc2)OC1=O	117	.	.	.
CC(C)Cn1c(=O)c2ccccc2n2c(CCC(=O)O)nnc12	/	.	.	.
O=C1c2cccc3c([N+](=O)[O-])ccc(c23)C(=O)N1Cc1cccnc1	123	/	.	/
Cc1ccc(NC(=S)c2ccc3ccccc3n2)c(C)c1	/	.	-38	.
Cc1c2ccccc2nc2c(F)c(NC(C)C)c(F)c(F)c12	168	.	-33	.
